Inconclusive results are not listed. Activity calls are given as the source filed them. The call rests on the fitted dose curve; in most records, active means well fitted curve in the direction sought with a large enough effect; inconclusive means small, poorly fitted or top-dose-only effect, or another doubt; inactive means no such curve, though single readings can be large; an effect the other way counts as inactive or inconclusive.
Key:
[1] = qHTS of pediatric cancer cell lines to identify multiple opportunities for drug repurposing: Primary screen for TC32 cells (AID 1347089); further: nearly all actives have a fitted effect of over 60% in size; further: potency means the concentration at half of the fitted maximal effect
Procedure, shortened: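 qHTS, TC32, 48 h drug treatment, CellTiter-Glo luminescence as a proxy for metabolically active cells; primary top concentration 46 µM (MIPE 11-pt, NPC 8-pt); confirmatory 11-pt.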

[2] = qHTS of pediatric cancer cell lines to identify multiple opportunities for drug repurposing: Primary screen for DAOY cells (AID 1347090); further: nearly all actives have a fitted effect of over 55% in size; further: potency means the concentration at half of the fitted maximal effect
Procedure, shortened: (§1)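 Viability measured as metabolically active cells via CellTiter-Glo luminescence following 48 hours of compound exposure, 11-point dilutions in confirmatory testing. 500-1,000 cells/well plated 5 hours before dosing; controls were DMSO and 2.3 µM bortezomib.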

[3] = qHTS of pediatric cancer cell lines to identify multiple opportunities for drug repurposing: Primary screen for SJ-GBM2 cells (AID 1347091); further: potency means the concentration at half of the fitted maximal effect
Procedure, shortened: as §1

[4] = qHTS of pediatric cancer cell lines to identify multiple opportunities for drug repurposing: Primary screen for A673 cells (AID 1347092); further: nearly all actives have a fitted effect of over 45% in size; further: potency means the concentration at half of the fitted maximal effect
Procedure, shortened: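 Luminescence from CellTiter-Glo, taken after 15 min at room temperature, served as the proxy for metabolically active cells following 48 h treatment. Both potency and efficacy were taken from curves fitted to the titration data.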

[5] = qHTS of pediatric cancer cell lines to identify multiple opportunities for drug repurposing: Primary screen for SK-N-MC cells (AID 1347093); further: potency means the concentration at half of the fitted maximal effect
Procedure, shortened: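 Metabolically active cells were quantified by ATP-dependent luminescence (CellTiter-Glo, 15 min at room temperature) following 48 h treatment. Cells had been plated at 500-1,000 per well and settled for 5 h beforehand.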

[6] = qHTS of pediatric cancer cell lines to identify multiple opportunities for drug repurposing: Primary screen for BT-37 cells (AID 1347094); further: potency means the concentration at half of the fitted maximal effect
Procedure, shortened: (§2)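 Luminescence from CellTiter-Glo served as readout of metabolically active cells after 48 h compound exposure. Titrations: MIPE 11-point, from 0.78 nM; NPC 8-point, from 0.59 nM (final). Concentration-response curves came straight from the primary screen.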

[7] = qHTS of pediatric cancer cell lines to identify multiple opportunities for drug repurposing: Primary screen for NB-EBc1 cells (AID 1347095); further: potency means the concentration at half of the fitted maximal effect
Procedure, shortened: as §2

[8] = qHTS of pediatric cancer cell lines to identify multiple opportunities for drug repurposing: Primary screen for U-2 OS cells (AID 1347096); further: nearly all actives have a fitted effect of over 50% in size
Procedure, shortened: (§3)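 Viability after 48 h compound treatment at 37C, 500-1,000 cells/well, read as ATP luminescence with CellTiter-Glo. Primary screens used 11-point (MIPE, 0.78 nM-46 µM) or 8-point (NPC, 0.59 nM-46 µM) final concentrations; follow-up screens used 11-point dilutions.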

[9] = qHTS of pediatric cancer cell lines to identify multiple opportunities for drug repurposing: Primary screen for Saos-2 cells (AID 1347097); further: nearly all actives have a fitted effect of over 40% in size; further: potency means the concentration at half of the fitted maximal effect
Procedure, shortened: as §2

[10] = qHTS of pediatric cancer cell lines to identify multiple opportunities for drug repurposing: Primary screen for SK-N-SH cells (AID 1347098); further: nearly all actives have a fitted effect of over 65% in size; further: potency means the concentration at half of the fitted maximal effect
Procedure, shortened: (§4)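 Cells (500-1,000/well) rested 5 h, then received compounds for 48 h; metabolically active cells were measured by CellTiter-Glo luminescence. Final concentrations spanned up to 46 µM (MIPE, 11-point) or 0.59 nM-46 µM (NPC, 8-point) in primary screens, 11-point in follow-ups.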

[11] = qHTS of pediatric cancer cell lines to identify multiple opportunities for drug repurposing: Primary screen for LAN-5 cells (AID 1347100); further: potency means the concentration at half of the fitted maximal effect
Procedure, shortened: as §3

[12] = qHTS of pediatric cancer cell lines to identify multiple opportunities for drug repurposing: Primary screen for BT-12 cells (AID 1347101); further: nearly all actives have a fitted effect of over 25% in size; further: potency means the concentration at half of the fitted maximal effect
Procedure, shortened: as §4

[13] = qHTS of pediatric cancer cell lines to identify multiple opportunities for drug repurposing: Primary screen for Rh18 cells (AID 1347102); further: nearly all actives have a fitted effect of over 65% in size
Procedure, shortened: as §3

[14] = qHTS of pediatric cancer cell lines to identify multiple opportunities for drug repurposing: Primary screen for OHS-50 cells (AID 1347103); further: nearly all actives have a fitted effect of over 40% in size; further: potency means the concentration at half of the fitted maximal effect
Procedure, shortened: as §4

[15] = qHTS of pediatric cancer cell lines to identify multiple opportunities for drug repurposing: Primary screen for RD cells (AID 1347104); further: nearly all actives have a fitted effect of over 55% in size
Procedure, shortened: as §2

[16] = qHTS of pediatric cancer cell lines to identify multiple opportunities for drug repurposing: Primary screen for MG 63 (6-TG R) cells (AID 1347105); further: nearly all actives have a fitted effect of over 50% in size; further: potency means the concentration at half of the fitted maximal effect
Procedure, shortened: as §2

[17] = qHTS of pediatric cancer cell lines to identify multiple opportunities for drug repurposing: Primary screen for NB1643 cells (AID 1347099); further: nearly all actives have a fitted effect of over 50% in size
Procedure, shortened: as §2

Measured: Potency

C[N+]1(C)[C@@H]2CC(OC(=O)[C@H](CO)c3ccccc3)C[C@H]1[C@@H]1O[C@@H]12 (some centres undefined)
not listed: [17]
inactive: all other assays above

O=C(Nc1ccc(C(=O)O)c(O)c1)c1ccccc1
not listed: [17]
inactive: all other assays above

Cc1c(N)c(=O)n(-c2ccccc2)n1C
inactive: all assays above

CN(C)CCn1nnnc1SCC1=C(C(=O)O)N2C(=O)[C@@H](NC(=O)Cc3csc(N)n3)[C@H]2SC1
not listed: [17]
inactive: all other assays above

C/C(=N\O)c1ccc(OCC(=O)N2CCCCC2)cc1
not listed: [17]
inactive: all other assays above

CNC(=O)c1c(I)c(NC(=O)CCCCC(=O)Nc2c(I)c(C(=O)O)c(I)c(C(=O)NC)c2I)c(I)c(C(=O)O)c1I
not listed: [17]
inactive: all other assays above

CC1(C)S[C@@H]2[C@H](NC(=O)[C@H](N)c3ccccc3)C(=O)N2[C@H]1C(=O)O
inactive: all assays above

Cc1ccc(C(=O)c2ccc(CC(=O)O)n2C)cc1
inactive: all assays above

Cc1ccc2c(n1)Oc1ccc(C(C)C(=O)OCC(=O)N(C)C)cc1C2 (centres undefined)
not listed: [9]
inactive: all other assays above

Nc1c(CC(=O)O)cccc1C(=O)c1ccc(Br)cc1
not listed: [17]
inactive: all other assays above

CC(=O)SCC(CC(=O)c1ccc(C)cc1)C(=O)O (centres undefined)
not listed: [9] | [17]
inactive: all other assays above

Clc1ccccc1-c1nc(-c2ccncc2)no1
not listed: [10] | [12] | [14] | [17]
inactive: all other assays above

N=C(N)N
not listed: [17]
inactive: all other assays above

CN1CCN(c2cc3c(nn2)Oc2ccccc2N3C)CC1
not listed: [14] | [17]
inactive: all other assays above

Nc1ccc(O)c(C(=O)O)c1
not listed: [17]
inactive: all other assays above

CCOC(=O)c1ccccc1O
active: [4] 1 nM
inactive: all other assays above

Cc1ccc(O)c(-n2nc3ccccc3n2)c1
not listed: [17]
inactive: all other assays above

C=CCCCCCCCCC(=O)O
not listed: [17]
inactive: all other assays above

O=C(CCN1CCN(CCO)CC1)N1c2ccccc2Sc2ccc(C(F)(F)F)cc21
inactive: all assays above

COc1ccnc2c1CCCCC2S(=O)c1nc2ccccc2[nH]1 (centres undefined)
not listed: [17]
inactive: all other assays above

Cc1[nH]cnc1CN1CCc2c(c3ccccc3n2C)C1=O
not listed: [14] | [17]
inactive: all other assays above

CCCCCCCCCCCCCCCC(=O)OC(C)C
not listed: [17]
inactive: all other assays above

CCCCCCCCCCCCOCCO
not listed: [17]
inactive: all other assays above

CCCSc1ccc2nc(NC(=O)OC)[nH]c2c1
active: [1] 938 nM | [2] 1330 nM | [3] 422 nM | [4] 841 nM | [5] 841 nM | [6] 2460 nM | [7] 266 nM | [9] 4220 nM | [11] 1190 nM | [12] 2760 nM | [14] 872 nM | [16] 668 nM

Nc1ccc(C(=O)O)c(O)c1
not listed: [17]
inactive: all other assays above

COc1cc(NC(C)CCCN)c2ncccc2c1 (centres undefined)
inactive: [2] | [3] | [11] | [16]
active: [1] 16700 nM | [9] 23700 nM | [10] 17200 nM | [14] 24600 nM

CCCOC(=O)c1ccc(O)cc1
not listed: [4] | [9] | [14]
inactive: all other assays above

CC(C)OC(=O)c1cc(C(=O)OC(C)C)cc([N+](=O)[O-])c1
not listed: [5] | [12]
inactive: all other assays above

COC(=O)C1=C(C)NC(C)=C(C(=O)OCC(C)C)C1c1ccccc1[N+](=O)[O-] (centres undefined)
active: [14] 24600 nM
inactive: [1] | [2] | [3] | [9] | [16]

CCCCCCOc1ccccc1C(N)=O
not listed: [5] | [12] | [14]
inactive: all other assays above

O=C(CS)Nc1ccccc1
inactive: [1] | [6] | [8] | [10] | [12] | [13] | [14] | [16]

CC(C(=O)O)c1ccc2c(c1)[nH]c1ccc(Cl)cc12 (centres undefined)
not listed: [5] | [10] | [17]
inactive: all other assays above

From PubChem BioAssay (NCATS)
